Bioassay records (PubChem)
The list is not random: actives were taken first. Their share in the collection is about 18%.
DT40 TDP1 no CPT: qHTS for Inhibitors of human tyrosyl-DNA phosphodiesterase 1 (TDP1): qHTS in cells in absence of CPT. DT40 Tdp1-/- hTDP1 cells, no CPT, ATP luminescence, 48 h. Potency, µM (titrated, usually from 46.2 µM), hits mostly inhibitors. hit rate 15% among 420,000. AID 686978, 2013; also: nearly all actives have a fitted effect of over 55% in size
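Compound effects on proliferation are scored in DT40 Tdp1-/-;hTDP1 cells in the absence of CPT. ATP levels (CellTiter-Glo luminescence) are recorded after a ≥48 hr, 37 °C incubation.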
DT40 TDP1 CPT: qHTS for Inhibitors of human tyrosyl-DNA phosphodiesterase 1 (TDP1): qHTS in cells in presence of CPT; chicken DT40 Tdp1-/-;hTDP1 cells + 20 nM CPT, ATP luminescence, 48 h; Potency, µM (highest dose often 46.2 µM), actives largely listed as inhibitors; hit rate 12% among 420,000; AID 686979, 2013; also: nearly all actives have a fitted effect of over 55% in size
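Chicken DT40 Tdp1-/- cells complemented with human TDP1, 400 cells/well, exposed to compounds plus 20 nM camptothecin for at least 48 h at 37 C; viability read as ATP content by CellTiter-Glo luminescence.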
CtBP-E1A blk: qHTS Assay for Inhibitors of the CtBP/E1A Interaction | CtBP / adenovirus E1A interaction (AlphaScreen) | AlphaScreen GST-E1A/His-CtBP binding, 1536-well; active compounds read low | hit rate 0.49% among 340,000 | activity change, % (concentration not given with the values); in the data active = activity change below about -65%; inconclusive = mostly about -30% to -63%
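Steps: dispense buffer (Tris pH 8.0, NaCl 300 mM, TCEP 1 mM, BSA, Tween 20); add 5X protein mix (GST-E1A, His-CtBP, 125 nM each); pin 23 nL compound; 2 h at 37 °C, dark; add 5X beads (50 ug/mL); 1 h; read.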
IL1B secr inh: qHTS for Inhibitors of Inflammasome Signaling: IL-1-beta AlphaLISA Primary Screen. THP-1 LPS/ATP IL-1B secretion, AlphaLISA, 16 h; active compounds read low. activity change, % at 57.5 µM. hit rate 4.7% among 360,000. AID 743279, 2014; in the data active = activity change below about -50%; inconclusive = mostly about -30% to -49%
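Secreted IL-1B measured by AlphaLISA bead assay after 16 h compound exposure of THP-1 cells; compounds (final up to 57.5 uM) added 1 h before LPS (250 ng/mL) and ATP (1.25 mM) stimulation; lower signal means less secretion.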
TDP1 block: qHTS Assay for Inhibitors of Tyrosyl-DNA Phosphodiesterase (TDP1) | recombinant TDP1, AlphaScreen DNA substrate cleavage | Potency, µM (series often up to 130 µM), usual class: inhibitors | hit rate 0.28% among 350,000 | AID 485290, 2010; also: nearly all actives have a fitted effect of over 40% in size
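Compounds were preincubated with Tdp1 (1 nM final) for 15 min at room temperature before substrate (15 nM final) started a 5 min reaction; beads (10 ug/ml final) were then added for 10 min before AlphaScreen detection.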
Six1-Eya2 inh: qHTS Assay for Inhibitors of the Six1/Eya2 Interaction. Homeobox protein SIX1 (Homo sapiens) + Protein phosphatase EYA2 (Homo sapiens), …. AlphaScreen GST-Six1/His-Eya2 binding, biochemical; active compounds read low. activity change, % (no concentration beside the values). hit rate 0.56% among 360,000. AID 651725, 2012; in the data active = activity change below about -65%; inconclusive = mostly about -30% to -63%
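AlphaScreen with GST-Six1 and His-Eya2 (5X mix: 250 nM and 500 nM), glutathione donor and nickel acceptor beads; buffer 50 mM Tris pH 8.0, 300 mM NaCl, 1 mM TCEP; 1 h at 37 C in the dark.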
Hits are given with their value; n = inactive; u = inconclusive; x = no result given; [ ] = another dose, or the depositor's remark. Unless noted, calls follow the shape of the dose curve; as a rule, active = well fitted curve in the direction sought with a large enough effect; inconclusive = small, poorly fitted or top-dose-only effect, or another doubt; inactive = no such curve, though single readings can be large; an effect the other way counts as inactive or inconclusive.

SMILES	DT40 TDP1 no CPT	DT40 TDP1 CPT	CtBP-E1A blk	IL1B secr inh	TDP1 block	Six1-Eya2 inh
Cc1cnc(=O)[nH]c1SCC(=O)Nc1cc(C(F)(F)F)ccc1Cl	n	n	x	x	n	x
Cc1ccc(S(=O)(=O)N2CCCCC2)cc1C(=O)Nc1ccc(N2CCOCC2)cc1	12.6µM	u	n	n	n	n
CN(C)C(=O)c1ccc(-c2nc(Nc3ccc(F)cc3)c3ccccc3n2)cc1	23.1µM	u	x	x	x	x
O=[N+]([O-])c1nn(-c2cccc(Cl)c2)n(O)c1=NCc1cccnc1	13µM	8.2µM	n	n	n	n
O=C(c1cccs1)n1nc(-c2ccccc2)nc1NCc1ccco1	u	21µM	n	n	n	n
O=C(N/N=C/c1ccco1)c1cc(-c2ccncc2)nc2ccccc12	7.31µM	7.31µM	n	n	n	n
CCc1ccc(NC(=O)CSc2cn(CC(=O)N3CCCC3)c3ccccc23)cc1	u	18µM	x	x	n	x
Cc1cc(C)c2nc(NC(=O)c3ccc(S(=O)(=O)N4CCc5ccccc54)cc3)sc2c1	n	n	x	x	n	x
CCOc1ncccc1C(=O)OCC(=O)NCc1ccc(C(=O)OC)cc1	n	n	n	n	n	n
Oc1ccc(/C=C/c2nc(-c3ccccc3O)n(-c3ccccc3)n2)cc1	u	u	n	-66	n	n
CCSc1ncc(Cl)c(C(=O)N(Cc2ccccc2)Cc2ccco2)n1	16µM	u	x	x	n	x
N=c1c(C(=O)NCc2ccc(F)cc2)cc2c(=O)n3ccccc3nc2n1Cc1ccco1	16.4µM	16.4µM	n	n	n	n
Cc1ccc(Cl)cc1N1CCN(C(=O)c2cc(S(=O)(=O)N3CCCCCC3)cn2C)CC1	u	u	x	x	n	x
CC(C)OCCCNC(=O)c1ccc(-n2c(-c3ccccc3)cc3c2CCCC3)cc1	16µM	u	x	x	n	x
Cn1c(=O)c2cc(C(=O)NC3CCCCCC3)sc2c2ccccc21	18.4µM	u	x	x	n	x
Cc1ccccc1NC(=S)NC(C)CCc1ccccc1 (centres undefined)	20.6µM	u	n	n	n	n
COc1ccc(-c2cc3c(=O)n(CC(=O)NCCCN4CCC(Cc5ccccc5)CC4)ncn3n2)cc1	u	u	n	n	n	n
CC(=O)c1ccc(NC(=O)CCc2nc3sc4c(c3c(=O)[nH]2)CCCC4)cc1	u	u	n	n	n	n
CC1CCCN(S(=O)(=O)c2ccc(NC(=O)Cn3nnc(-c4ccccc4F)n3)cc2)C1 (centres undefined)	23µM	u	n	n	n	n
CCN1C(=NCc2ccccc2)N[C@@H](c2ccccc2)[C@H](C(=O)OC)[C@H]1C	n	u	n	n	x	n
N#CCSc1nnc(COc2cccc3ccccc23)n1-c1cccc(Cl)c1	20.6µM	u	n	u	n	n
Nc1ncccc1OCc1ccc(Cl)c(Cl)c1	25.9µM	u	n	u	n	n
Cn1cnnc1SCC(=O)NC1CCCN(Cc2ccc(Cl)cc2)C1 (centres undefined)	n	n	n	n	n	n
CCCS/C(N)=N/N=C/c1ccccc1O	18.4µM	u	n	u	n	n
COc1cc(CNS(=O)(=O)CCl)cc(OC)c1OC	n	n	n	n	n	n
Cn1cnc([N+](=O)[O-])c1Nc1cccc(O)c1	n	n	n	n	n	n
